The target in test [1] is Galactokinase (Homo sapiens) (UniProt P51570). The test is described as follows: qHTS Validation Assay for Inhibitors of Human Galactokinase (GALK) (AID 493189). Note: 0% is about no effect. In a few lines: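 Enzyme activity is inferred from ATP consumption: human GALK phosphorylates galactose (100 uM) using 35 uM ATP for 1 h at room temperature, and luciferase-based Kinase-Glo Plus reports unconsumed ATP.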

Test [2] in a line: Validation screen for small molecules that induce DNA re-replication in SW480 colon adenocarcinoma cells (AID 504364). Note: 0% is about no effect. In a few lines:
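SW480 cells seeded at 250 per well were exposed to compound or DMSO for 48 hr at 37 C, 5% CO2, then stained with Hoechst for 40 min. DNA content per nucleus was imaged (405 nm ex, 500-530 nm em).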

For test [3], the target named is Peptidyl-prolyl cis-trans isomerase NIMA-interacting 1 (Homo sapiens) (UniProt Q13526). The test is described as follows: qHTS Validation Assay to Find Inhibitors of Pin1 (AID 504536; active = well fitted inhibition curve with a large enough effect in the polarisation, with a control signal flat, not every such curve was filed as active; the % refers to the polarisation;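 note: 0% = full Pin1 enzyme wells and -100% = no-enzyme wells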). The method, boiled down:
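Fluorescence polarization competition: compounds (titration) displace HiFluor-488-labeled Pin1-1b peptide from Pin1 (0.3 uM final) in pH 7.5 HEPES buffer with DTT, 10 min at room temperature; %Activity normalized to no-enzyme wells, curves fitted.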

Test [4] addresses Phosphoglycerate kinase, glycosomal (Trypanosoma brucei brucei) (UniProt P07378). The test is described as follows: qHTS Validation Assay to Find Inhibitors of Phosphoglycerate Kinase (AID 504547).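 Note: control wells lack PGK and mark full inhibition.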 The method, boiled down:
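PGK activity was coupled to GAPDH (100nM final), which generates the unstable substrate 1,3-bisphosphoglycerate in-well. Reactions ran 60 minutes at room temperature in 100mM TEA pH 7.6, 5mM MgCl2, 0.01% Tween-20, then Kinase-Glo Plus luminescence was read.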

Test [5] deals with phosphoglycerate mutase (Leishmania major) (UniProt Q4Q090). The test is described as follows: qHTS Validation Assay to Find Inhibitors of Phosphoglycerate Mutase (AID 504548). Note: series mostly up to about 58 µM; % is set by controls: 0 for no effect and ±100 for the full control effect. The method, boiled down:
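Luminescent end-point read-out via Kinase-GloPlus after a 10-minute development. Reaction: 1.25nM Leishmania major PGAM with substrate and compound, 45 minutes at room temperature in TEA buffer (pH 7.6) with MgCl2 and Tween-20.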

In test [6] the target is DNA dC->dU-editing enzyme APOBEC-3G (Homo sapiens) (UniProt Q9HC16). The test is described as follows: qHTS for inhibitors of Vif-A3G interactions: Validation (AID 588379). Note: 0% is about no effect. In a few lines:
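HeLa cells stably expressing Vif and A3G-eYFP, 700 cells/well, incubated overnight at 37 deg C, then exposed to compound overnight at 37 deg C. Inhibition of Vif-mediated degradation read as increased yellow fluorescence (Ex 488/Em 500-530) by laser-scanning cytometry.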

Test [7] addresses Estrogen receptor (Homo sapiens) (UniProt P03372). As to the kind of experiment: qHTS assay for small molecule antagonists of estrogen receptor alpha signaling (AID 588513; active = well fitted curve in the direction sought with a large enough effect in the signal ratio, with a control signal flat, not every such curve was filed as active; the % refers to the signal ratio; note: % is set by controls: 0 for no effect and ±100 for the full control effect). In a few lines: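 Antagonist-mode qHTS in ER-alpha-UAS-bla HEK 293 cells: compound titration, 0.5nM estradiol for 18 h, CCF4 fluorescence, Hill-derived IC50.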
The target in test [8] is Glucocorticoid receptor (Homo sapiens) (UniProt P04150). As to the kind of experiment: qHTS assay for small molecule agonists of glucocorticoid receptor signaling (AID 588532; active = well fitted curve in the direction sought with a large enough effect in the signal ratio, with a control signal flat; the % refers to the signal ratio;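 note: 100% = dexamethasone at 0.1 µM and 0% = DMSO only wells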). Conditions: HeLa MMTV-bla, beta-lactamase ratio, agonist, 18 h; stronger effect = higher value; percent of dexamethasone control, DMSO zero. In a few lines:
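MMTV-bla HeLa beta-lactamase reporter cells in 1% charcoal/dextran FBS medium, compounds up to 92 uM for 18 h at 37 C, CCF4 readout; normalized to 0.1 uM dexamethasone (100%), EC50 and efficacy from Hill fits.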

The target in test [9] is Ubiquitin carboxyl-terminal hydrolase 1 (Homo sapiens) (UniProt O94782). The test is described as follows: Inhibitors of USP1/UAF1: Pilot qHTS (AID 504865). Note: nearly all actives have a fitted effect of over 35% in size. Note: potency is the fitted concentration of half-maximal effect. In a few lines: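 Enzyme-free wells gave the negative control, while test wells held 1nM USP1/UAF1 preincubated with compound for 15 min at room temperature. Ub-Rho at 150nM final started the reaction, and fluorescence at 480/540 nm was recorded kinetically.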
Ubiquitin carboxyl-terminal hydrolase 1 (Homo sapiens), sequence (O94782 whole entry, looked up): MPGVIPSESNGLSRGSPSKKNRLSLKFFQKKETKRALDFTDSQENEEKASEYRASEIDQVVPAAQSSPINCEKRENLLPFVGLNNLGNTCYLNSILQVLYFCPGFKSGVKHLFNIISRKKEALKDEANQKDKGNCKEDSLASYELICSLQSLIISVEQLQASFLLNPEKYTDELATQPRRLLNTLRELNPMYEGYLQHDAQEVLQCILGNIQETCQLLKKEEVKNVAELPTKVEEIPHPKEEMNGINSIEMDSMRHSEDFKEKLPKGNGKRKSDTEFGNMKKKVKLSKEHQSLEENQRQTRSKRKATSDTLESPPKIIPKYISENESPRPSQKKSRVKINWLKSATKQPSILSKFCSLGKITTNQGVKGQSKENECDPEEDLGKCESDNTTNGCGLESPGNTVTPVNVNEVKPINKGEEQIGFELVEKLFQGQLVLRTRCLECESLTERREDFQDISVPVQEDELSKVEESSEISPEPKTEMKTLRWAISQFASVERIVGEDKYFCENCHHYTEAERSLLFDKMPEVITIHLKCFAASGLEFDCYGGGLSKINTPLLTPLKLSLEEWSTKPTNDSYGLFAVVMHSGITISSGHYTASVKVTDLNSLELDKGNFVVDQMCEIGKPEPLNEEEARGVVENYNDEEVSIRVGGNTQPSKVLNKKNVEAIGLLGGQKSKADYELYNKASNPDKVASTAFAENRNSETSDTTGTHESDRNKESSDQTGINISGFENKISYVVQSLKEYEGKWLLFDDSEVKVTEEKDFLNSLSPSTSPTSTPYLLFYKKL

Test [10] can be described thus: qHTS for Inhibitors of ATXN expression: Validation of Cytotoxic Assay (AID 588349). Note: % is set by controls: 0 for no effect and ±100 for the full control effect. The method, boiled down: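 HEK293 cells were dosed with titrated compounds for 72 hr at 37 degrees C. Viability was read by CellTiter Glo luminescence, with intracellular ATP as the marker of cell survival.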
Test [11] in a line: qHTS for Inhibitors of ATXN expression: Validation (AID 588378). Note: series mostly up to about 57 µM; % is set by controls: 0 for no effect and ±100 for the full control effect; nearly all actives have a fitted effect of over 75% in size. In a few lines:
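After a 2 h attachment and 24 h compound incubation, HEK293-ATXN2-FFLuc wells are read for fluorescence at 405 nm excitation/525 nm emission as a viability measure, then for Bright-Glo luminescence reflecting ATXN2 expression.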

Test [12] addresses Bile acid receptor (Homo sapiens) (UniProt Q96RI1). As to the kind of experiment: qHTS assay for small molecule antagonists of farnesoid X receptor signaling (AID 588526; calls by dose curve; note: % is set by controls: 0 for no effect and ±100 for the full control effect). In a few lines:
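Antagonist mode: titrated compounds tested against chenodeoxycholic acid stimulation (normalized to 50 uM CDCA and DMSO) in GeneBLAzer HEK293T cells for 16 h. Beta-lactamase read by CCF4 fluorescence; IC50 from Hill fits.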

A short description of test [13]: qHTS assay for small molecule antagonists of peroxisome proliferator-activated receptor delta signaling (AID 588535; active = well fitted inhibition curve with a large enough effect in the signal ratio, with a control signal flat, not every such curve was filed as active; the % refers to the signal ratio;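 for max response: cells co-treated with a PPAR-delta agonist as stimulator during compound exposure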). Conditions: HEK293T PPARd-UAS-bla, beta-lactamase FRET ratio, 18 h; 460 nm channel. In a few lines:
(§1)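 Cells were seeded at 4000 per well in assay medium containing 2% charcoal/dextran FBS and held 5 hrs at 37 C. Compounds were then added for 18 hrs. CCF4 substrate was applied for 2 hrs at room temperature before fluorescence reading.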

The target of test [14] is Peroxisome proliferator-activated receptor delta (Homo sapiens) (UniProt Q03181). The test is described as above. The method, boiled down: as §1
In test [15] the target is Peroxisome proliferator-activated receptor gamma (Homo sapiens) (UniProt P37231). The test is described as follows: qHTS assay for small molecule agonists of peroxisome proliferator-activated receptor gamma signaling (AID 588536; active = well fitted curve in the direction sought with a large enough effect in the signal ratio, with a control signal flat, not every such curve was filed as active; the % refers to the signal ratio;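 note: 0% = DMSO basal wells and 100% = rosiglitazone at 2 µM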). The method, boiled down:
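Test agents, titrated, stimulated HEK293 UAS-bla cells overnight (16 h, 37 C). Substrate CCF4 was then added for two hours at room temperature before fluorescence reading.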

Test [16] deals with Glucocorticoid receptor (Homo sapiens) (UniProt P04150). As to the kind of experiment: qHTS assay for small molecule antagonists of glucocorticoid receptor signaling (AID 588533; active = well fitted inhibition curve with a large enough effect in the signal ratio, with a control signal flat, not every such curve was filed as active; the % refers to the signal ratio). The method, boiled down:
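Antagonist-mode qHTS: compound titrations added to GRE-bla HeLa cells, then dexamethasone 2 nM final; 18 h, 37 C. CCF4 FRET fluorescence normalized to dexamethasone and DMSO; IC50 from Hill fit.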

Test [17] deals with Estrogen receptor (Homo sapiens) (UniProt P03372). The test is described as follows: qHTS assay for small molecule agonists of estrogen receptor alpha signaling (AID 588514; calls by dose curve;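 note: 0% = vehicle only and 100% = reference agonist; nearly all actives have a fitted effect of over 70% in size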). In a few lines: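 ER-alpha-UAS-bla GripTite HEK 293 cells in medium with 2% charcoal/dextran-treated FBS were treated with compound titrations at 37 C for 18 hrs; beta-lactamase reporter read by CCF4 fluorescence after 2 hrs at RT.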
Estrogen receptor (Homo sapiens), sequence (P03372 whole entry, looked up): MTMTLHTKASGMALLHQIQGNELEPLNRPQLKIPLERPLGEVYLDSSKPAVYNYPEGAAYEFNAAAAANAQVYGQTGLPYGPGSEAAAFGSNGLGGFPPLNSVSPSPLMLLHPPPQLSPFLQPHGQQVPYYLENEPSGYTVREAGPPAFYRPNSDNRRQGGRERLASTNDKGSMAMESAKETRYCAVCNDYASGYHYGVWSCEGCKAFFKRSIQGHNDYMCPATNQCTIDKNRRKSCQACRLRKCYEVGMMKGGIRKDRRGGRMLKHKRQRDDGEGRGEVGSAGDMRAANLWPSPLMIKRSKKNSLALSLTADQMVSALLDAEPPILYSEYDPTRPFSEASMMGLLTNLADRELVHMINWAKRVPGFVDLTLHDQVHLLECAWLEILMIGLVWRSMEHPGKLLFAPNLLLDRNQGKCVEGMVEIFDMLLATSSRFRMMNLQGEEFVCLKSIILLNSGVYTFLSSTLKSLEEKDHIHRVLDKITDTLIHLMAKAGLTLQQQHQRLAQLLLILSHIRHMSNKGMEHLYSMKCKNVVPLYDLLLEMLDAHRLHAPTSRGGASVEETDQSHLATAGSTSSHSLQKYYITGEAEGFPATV

The target in test [18] is Peroxisome proliferator-activated receptor gamma (Homo sapiens) (UniProt P37231). The test is described as follows: qHTS assay for small molecule antagonists of peroxisome proliferator-activated receptor gamma signaling (AID 588537; active = well fitted inhibition curve with a large enough effect in the signal ratio, with a control signal flat, not every such curve was filed as active; the % refers to the signal ratio;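 note: reporter cells co-stimulated with 50 nM rosiglitazone agonist during compound treatment; % of control where 0% means no effect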). The method, boiled down:
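Step one: plate 3000 HEK293 UAS-bla cells per well in medium with 1% stripped serum and hold 6-6.5 h at 37 C. Step two: add compound and 50 nM agonist for 16 h. Step three: CCF4 loading, fluorescence read.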

Records with an inconclusive call do not appear. Some compounds were tested as several samples or in several runs, with calls that do not always agree. The source made the active and inactive calls. Unless noted, calls come from the whole dose curve; as a rule, active = well fitted curve in the direction sought with a large enough effect; inconclusive = small, poorly fitted or top-dose-only effect, or another doubt; inactive = no such curve, though single readings can be large; an effect the other way counts as inactive or inconclusive.

Glucocorticoid receptor (Homo sapiens), sequence (P04150 whole entry, looked up): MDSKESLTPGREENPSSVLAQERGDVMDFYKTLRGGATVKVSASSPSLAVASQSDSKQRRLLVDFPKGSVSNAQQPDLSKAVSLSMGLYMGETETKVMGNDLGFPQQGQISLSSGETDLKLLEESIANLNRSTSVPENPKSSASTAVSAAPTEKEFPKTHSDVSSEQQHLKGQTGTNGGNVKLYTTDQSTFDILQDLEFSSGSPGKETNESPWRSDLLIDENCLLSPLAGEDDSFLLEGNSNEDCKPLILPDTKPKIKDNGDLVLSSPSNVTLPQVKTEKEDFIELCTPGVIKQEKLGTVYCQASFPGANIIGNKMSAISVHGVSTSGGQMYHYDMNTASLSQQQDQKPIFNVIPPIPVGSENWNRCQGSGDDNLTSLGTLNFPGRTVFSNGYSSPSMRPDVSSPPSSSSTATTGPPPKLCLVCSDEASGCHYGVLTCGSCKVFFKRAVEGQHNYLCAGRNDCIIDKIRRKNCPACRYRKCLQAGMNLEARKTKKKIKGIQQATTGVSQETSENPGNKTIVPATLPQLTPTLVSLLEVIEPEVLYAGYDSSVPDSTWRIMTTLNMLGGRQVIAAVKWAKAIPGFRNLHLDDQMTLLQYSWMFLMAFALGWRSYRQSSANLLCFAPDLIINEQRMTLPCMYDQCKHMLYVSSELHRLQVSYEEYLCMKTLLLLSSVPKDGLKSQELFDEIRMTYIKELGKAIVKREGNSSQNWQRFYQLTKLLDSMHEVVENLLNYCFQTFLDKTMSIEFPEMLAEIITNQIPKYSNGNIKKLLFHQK
Peptidyl-prolyl cis-trans isomerase NIMA-interacting 1 (Homo sapiens), sequence (Q13526 whole entry, looked up): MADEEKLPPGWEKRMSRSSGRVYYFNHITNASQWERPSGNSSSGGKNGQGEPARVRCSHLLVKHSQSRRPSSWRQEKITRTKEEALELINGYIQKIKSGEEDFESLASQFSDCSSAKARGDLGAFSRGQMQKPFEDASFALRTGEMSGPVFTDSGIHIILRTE
Bile acid receptor (Homo sapiens), sequence (Q96RI1 whole entry, looked up): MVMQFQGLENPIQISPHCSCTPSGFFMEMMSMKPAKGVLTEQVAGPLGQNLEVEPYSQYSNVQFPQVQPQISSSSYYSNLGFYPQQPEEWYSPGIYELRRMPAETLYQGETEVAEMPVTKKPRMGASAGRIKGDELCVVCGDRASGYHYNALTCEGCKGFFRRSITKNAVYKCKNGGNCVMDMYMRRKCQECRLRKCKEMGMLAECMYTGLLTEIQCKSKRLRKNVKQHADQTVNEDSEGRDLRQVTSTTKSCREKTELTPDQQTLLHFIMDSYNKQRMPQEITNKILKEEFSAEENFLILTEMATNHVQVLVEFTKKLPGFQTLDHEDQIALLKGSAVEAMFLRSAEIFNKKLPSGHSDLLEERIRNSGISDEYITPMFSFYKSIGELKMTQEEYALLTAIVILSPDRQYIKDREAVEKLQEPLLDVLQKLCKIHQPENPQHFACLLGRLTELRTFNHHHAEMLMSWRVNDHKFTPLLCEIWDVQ
Galactokinase (Homo sapiens), sequence (P51570 whole entry, looked up): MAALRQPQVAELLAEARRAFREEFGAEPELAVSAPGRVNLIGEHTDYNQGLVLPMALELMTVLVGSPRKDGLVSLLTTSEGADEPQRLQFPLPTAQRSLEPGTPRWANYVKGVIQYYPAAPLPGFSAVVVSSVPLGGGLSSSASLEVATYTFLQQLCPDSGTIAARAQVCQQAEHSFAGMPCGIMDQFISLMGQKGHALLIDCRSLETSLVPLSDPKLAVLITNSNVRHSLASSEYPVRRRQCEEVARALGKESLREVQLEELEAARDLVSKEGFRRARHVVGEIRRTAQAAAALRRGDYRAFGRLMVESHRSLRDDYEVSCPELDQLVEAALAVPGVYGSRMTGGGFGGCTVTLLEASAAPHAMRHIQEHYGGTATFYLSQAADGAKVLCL
phosphoglycerate mutase (Leishmania major), sequence (Q4Q090 1-553): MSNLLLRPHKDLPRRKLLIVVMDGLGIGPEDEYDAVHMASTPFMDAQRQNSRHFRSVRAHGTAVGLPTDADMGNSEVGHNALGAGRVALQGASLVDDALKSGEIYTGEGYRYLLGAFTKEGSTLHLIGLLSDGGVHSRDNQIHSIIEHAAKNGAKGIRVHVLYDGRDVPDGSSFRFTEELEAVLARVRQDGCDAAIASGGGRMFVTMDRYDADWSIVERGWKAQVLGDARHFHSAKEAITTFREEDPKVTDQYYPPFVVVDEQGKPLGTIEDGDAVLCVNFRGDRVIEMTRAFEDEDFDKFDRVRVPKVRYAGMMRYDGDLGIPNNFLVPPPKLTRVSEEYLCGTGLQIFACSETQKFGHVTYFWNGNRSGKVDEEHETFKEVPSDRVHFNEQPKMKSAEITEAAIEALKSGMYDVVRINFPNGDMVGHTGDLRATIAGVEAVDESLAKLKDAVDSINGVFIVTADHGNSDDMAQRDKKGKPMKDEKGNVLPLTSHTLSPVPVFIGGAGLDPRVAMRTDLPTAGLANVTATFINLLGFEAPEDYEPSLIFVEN
Peroxisome proliferator-activated receptor gamma (Homo sapiens), sequence (P37231 whole entry, looked up): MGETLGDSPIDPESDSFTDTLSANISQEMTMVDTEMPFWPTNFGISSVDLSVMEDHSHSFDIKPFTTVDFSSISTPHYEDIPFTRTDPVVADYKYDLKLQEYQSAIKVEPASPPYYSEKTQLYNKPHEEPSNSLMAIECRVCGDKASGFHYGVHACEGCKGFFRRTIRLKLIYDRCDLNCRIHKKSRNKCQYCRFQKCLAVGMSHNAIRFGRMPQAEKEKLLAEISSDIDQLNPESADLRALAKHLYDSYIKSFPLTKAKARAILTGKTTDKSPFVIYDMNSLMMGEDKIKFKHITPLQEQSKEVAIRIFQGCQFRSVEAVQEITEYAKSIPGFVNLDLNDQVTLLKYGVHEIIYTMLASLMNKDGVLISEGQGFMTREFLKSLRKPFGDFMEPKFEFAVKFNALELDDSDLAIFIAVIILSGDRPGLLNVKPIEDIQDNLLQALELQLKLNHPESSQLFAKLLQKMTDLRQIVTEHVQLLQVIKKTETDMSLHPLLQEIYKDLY
Phosphoglycerate kinase, glycosomal (Trypanosoma brucei brucei), sequence (P07378 whole entry, looked up): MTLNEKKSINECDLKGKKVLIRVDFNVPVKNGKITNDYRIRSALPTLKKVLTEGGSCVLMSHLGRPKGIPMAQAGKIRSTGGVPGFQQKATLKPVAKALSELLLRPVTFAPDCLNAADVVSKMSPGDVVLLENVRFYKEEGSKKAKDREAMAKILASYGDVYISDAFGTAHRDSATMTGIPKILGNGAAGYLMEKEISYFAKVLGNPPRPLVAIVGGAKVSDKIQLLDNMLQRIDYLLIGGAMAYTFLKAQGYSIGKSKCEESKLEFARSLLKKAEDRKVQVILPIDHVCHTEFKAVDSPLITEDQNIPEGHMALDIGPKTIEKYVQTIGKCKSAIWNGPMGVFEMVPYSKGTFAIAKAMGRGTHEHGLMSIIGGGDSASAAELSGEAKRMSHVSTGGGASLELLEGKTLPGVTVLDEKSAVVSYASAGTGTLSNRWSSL

For `COC(=O)C1=C(C)NC(C)=C(C(=O)OC)C1c1ccccc1[N+](=O)[O-]`, the compound was called inactive in [1], in [2], in test [3], in test [4], in test [5] and in test [6]. The compound was classed as inactive in [7]. Also, the activation in test [8] is -7.74% (inactive).

For `CC(C)C(=O)c1c(C(C)C)nn2ccccc12`, the call in test [1], in test [2], in test [3], in test [4], in [5] and in [6] was inactive. For the same compound, the Potency entry in [9], in test [10] and in [11] was “inactive” in each case.

For the compound `CNCC(O)c1ccc(O)c(O)c1` (stereo not drawn), the result in [1], in [2], in test [3], in test [4] and in test [5] was inactive. In addition, the Potency entry in test [9] and in [11] was “inactive” in each case.

Take `CN(C)CCCN1c2ccccc2Sc2ccc(Cl)cc21`: the call in test [1], in [3], in test [4], in test [5], in [12] and in test [14] was inactive. Also, the call in [15] was inactive. Also, the Potency entry in test [9] was “inactive”. In addition, in [8], the activation was 7.77% (inactive). Further, in test [13], the max response was -54.6%.

With `CC(C)(C)[C@]1(O)CCN2C[C@H]3c4ccccc4CCc4cccc(c43)[C@@H]2C1`, the outcome in [3], in test [4] and in test [5] was inactive. Besides, the Potency result in test [9], in test [10] and in test [11] was “inactive” in each case.

On to `Cn1cc[nH]c1=S`, for which, in test [9], the Potency entry was “inactive”.

In the case of `CCCCN1CCCC[C@H]1C(=O)Nc1c(C)cccc1C`, the Potency entry in test [9] is “inactive”.

As for `C[C@H]1O[C@@H](n2cc(F)c(=O)[nH]c2=O)[C@H](O)[C@@H]1O`, the result in test [1] and in [2] was inactive. For the same compound, the Potency entry in test [9] was “inactive”.

Consider `CC(COc1ccccc1)NC(C)C(O)c1ccc(O)cc1` (stereo not drawn), for which the Potency result in test [9] was “inactive”.

With `CC[C@H]1CN2CCc3cc(OC)c(OC)cc3[C@@H]2C[C@@H]1C[C@H]1NCCc2cc(OC)c(OC)cc21`, the call in [1], in [3], in test [4] and in [5] was inactive.

Turning to `NC(CSCC(=O)O)C(=O)O` (stereo not drawn), the Potency result in test [9] is “inactive”.

For the compound `CCCCN(CCCC)CC(O)c1cc(Cl)cc2c1-c1ccc(Cl)cc1/C2=C/c1ccc(Cl)cc1` (stereo not drawn), in test [9], the Potency result is “inactive”.

Consider `Oc1cn2c(n1)Nc1ccc(Cl)c(Cl)c1C2`, for which, in test [9], the Potency entry is “inactive”.

Take `Cc1ccc2nc(N)[nH]c(=O)c2c1Sc1ccncc1`: in test [9], the Potency result is “inactive”.

With `Nc1nc2c(ncn2CCC(CO)CO)c(=O)[nH]1`, the Potency entry in test [9] is “inactive”.

Consider `c1ccc2c(CC3=NCCN3)cccc2c1`, for which the Potency result in [9] was “inactive”.

As for `CCCOC(=O)c1ccccc1`, the Potency entry in test [9] is “inactive”.

On to `CC(C)(C(=O)O)c1ccc(C(O)CCCN2CCC(C(O)(c3ccccc3)c3ccccc3)CC2)cc1` (stereo not drawn), for which the call in [2], in [3], in test [4] and in test [5] was inactive. The Potency entry in test [10] and in test [11] was “inactive” each time.

On to `O=S(=O)(O)c1cc(I)c(O)c2ncccc12`, for which the Potency entry in [9] was “inactive”.

Turning to `CN(C)CCCN1c2ccccc2CCc2ccccc21`, the compound was classed as inactive in test [4] and in test [5].

For `Cc1cc2c(cc1S(N)(=O)=O)S(=O)(=O)CCC2`, in test [9], the Potency entry was “inactive”.

Consider `CC1(C)CO[C@@H](CC(=O)O)CN1`, for which, in [9], the Potency entry is “inactive”.

With `CCN(CC)C(C)CN1c2ccccc2Sc2ccccc21` (stereo not drawn), the call in test [3], in test [4] and in test [5] was inactive. Also, the Potency in [9] is 44.7 µM (active) and inactive. The Potency result in [10] is “inactive”.

Regarding `NC(=O)c1ncn([C@@H]2O[C@H](CO)[C@@H](O)[C@H]2O)n1`, the compound was classed as inactive in [2], in test [3] and in [16]. Further, the Potency entry in test [9] and in [10] was “inactive” in each case. For the same compound, the activation in test [8] is 1.78% (inactive).

With `CCOC(CN1CCN(CC(C)C(=O)c2ccccc2)CC1)c1ccccc1` (stereo not drawn), in test [9], the Potency result is “inactive”.

In the case of `C[C@]12C[C@H](O)[C@H]3[C@@H](CCC4=CC(=O)CC[C@@]43C)[C@@H]1CC[C@@H]2C(=O)CO`, the result in [3], in test [4], in test [5], in test [7], in [17] and in test [12] was inactive. The result in test [14], in test [15] and in [18] was inactive. The Potency result in test [9], in test [10] and in test [11] was “inactive” throughout. Further, the max response in [13] was determined as 57.2%.
